“And” between values parts separate entries of the source, which are not always exact repeats. Identical values can stand only once. Out of some 5,500 compounds screened, about 2,000 (36%) were called active. Not shown: some 18% with an inconclusive outcome. No stated cut-off is given here; in the data, active means normalized growth mostly below about 0.91 (no sharp cut-off); inconclusive means no clear call, values can overlap the other calls; inactive means mostly above about 0.92. The list shows a part of the results.
Experiment: chemical genetic growth profiling, strain panel (AID 1159580);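 further: tested at 20 µM; growth read once vehicle control cultures reached saturation at 30 °C; 1 = growth at the plate median or of vehicle wells; lower values mean less growth of the strain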
Settings: S. cerevisiae deletion strains, growth OD

Measured: normalized growth

O=C1CN(/N=C\c2ccc([N+](=O)[O-])o2)C(=O)N1
inactive: locus YAL013W, strain DEP1, hits give low values 0.993 | locus YAL021C, strain ccr4, hits give low values 0.98 | locus YAL026C, strain drs2, hits give low values 0.956 | locus YAL030W, strain snc1, hits give low values 0.986 | locus YBL061C, strain skt5, hits give low values 0.987 | locus YBR009C, strain hhf1, hits give low values 0.977 | locus YBR021W, strain FUR4, hits give low values 0.997 | locus YBR023C, strain chs3, hits give low values 0.982 | locus YBR171W, strain sec66, hits give low values 0.982 | locus YBR229C, strain ROT2, hits give low values 1.01 | locus YBR231C, strain swc5, hits give low values 0.977 | locus YBR279W, strain paf1, hits give low values 0.97 | locus YCL011C, strain gbp2, hits give low values 0.964 | locus YCL016C, strain dcc1, hits give low values 0.99 | locus YCL029C, strain bik1, hits give low values 1.01 | locus YCL061C, strain MRC1, hits give low values 0.986 | locus YCL069W, strain vba3, hits give low values 0.956 | locus YCR088W, strain abp1, hits give low values 0.966 | locus YDL005C, strain med2, hits give low values 0.967 | locus YDL035C, strain GPR1, hits give low values 0.978 | locus YDL040C, strain nat1, hits give low values 0.97 | locus YDL074C, strain BRE1, hits give low values 0.914 | locus YDL101C, strain DUN1, hits give low values 0.995 | locus YDL134C, strain PPH21, hits give low values 1 | locus YDL185W, strain tfp1, hits give low values 0.99 | locus YDL192W, strain arf1, hits give low values 0.991 | locus YDR001C, strain nth1, hits give low values 0.975 | locus YDR069C, strain doa4, hits give low values 0.94 | locus YDR101C, strain arx1, hits give low values 0.976 | locus YDR137W, strain rgp1, hits give low values 1.02 | locus YDR150W, strain NUM1, hits give low values 1 | locus YDR159W, strain sac3, hits give low values 0.954 | locus YDR162C, strain NBP2, hits give low values 0.99 | locus YDR195W, strain ref2 0.979 | locus YDR297W, strain sur2, hits give low values 0.983 | locus YDR318W, strain mcm21, hits give low values 0.973 | locus YDR334W, strain swr1, hits give low values 0.976 | locus YDR335W, strain msn5, hits give low values 0.986 | locus YDR388W, hits give low values 0.995 | locus YDR502C, strain sam2, hits give low values 0.974 | locus YEL003W, strain gim4, hits give low values 0.942 | locus YEL037C, strain rad23, hits give low values 0.963 | locus YEL061C, strain CIN8 (second series), hits give low values 0.969 | locus YEL061C, strain CIN8, hits give low values 0.996 | locus YER015W, strain faa2, hits give low values 0.961 | locus YER016W, strain bim1, hits give low values 0.96 | locus YER110C, hits give low values 0.99 | locus YER111C, strain swi4, hits give low values 0.981 | locus YER155C, strain BEM2, hits give low values 0.998 | locus YER167W, strain BCK2, hits give low values 0.985 | locus YFR010W, strain ubp6, hits give low values 0.942 | locus YGL078C, strain dbp3, hits give low values 0.977 | locus YGL086W, strain mad1, hits give low values 0.977 | locus YGL167C, strain pmr1, hits give low values 0.983 | locus YGL173C, strain kem1, hits give low values 0.987 | locus YGL227W, strain vid30, hits give low values 0.979 | locus YGL240W, strain doc1, hits give low values 0.922 | locus YGL248W, strain PDE1, hits give low values 1 | locus YGL253W, strain hxk2, hits give low values 0.976 | locus YGR078C, strain PAC10, hits give low values 0.975 | locus YGR135W, strain pre9, hits give low values 0.963 | locus YGR229C, strain SMI1, hits give low values 0.958 | locus YGR252W, strain gcn5, hits give low values 0.804 | locus YHR013C, strain ard1, hits give low values 0.942 | locus YHR027C, strain rpn1, hits give low values 0.985 | locus YHR030C, strain SLT2, hits give low values 0.991 and 0.902 | locus YHR079C, strain IRE1 (second series), hits give low values 0.989 | locus YHR079C, strain IRE1, hits give low values 0.91 | locus YHR094C, strain hxt1, hits give low values 0.999 | locus YHR129C, strain ARP1, hits give low values 1 | locus YHR142W, strain chs7, hits give low values 0.946 | locus YHR200W, strain rpn10, hits give low values 0.985 | locus YIL066C, strain RNR3, hits give low values 1.01 | locus YIL073C, strain SPO22, hits give low values 0.969 | locus YIL125W, strain kgd1, hits give low values 0.987 | locus YIR030C, strain dcg1, hits give low values 0.994 | locus YJL092W, strain hpr5, hits give low values 0.971 | locus YJL095W, strain BCK1 (second series), hits give low values 0.982 | locus YJL095W, strain BCK1, hits give low values 0.969 and 0.892 | locus YJL115W, strain asf1, hits give low values 0.951 | locus YJL129C, strain trk1, hits give low values 0.968 | locus YJL134W, strain LCB3, hits give low values 1 | locus YJL154C, strain vps35, hits give low values 0.971 | locus YJL164C, strain tpk1, hits give low values 0.957 | locus YJL166W, strain qcr8, hits give low values 0.964 | locus YJL168C, strain set2, hits give low values 0.989 | locus YJL187C, strain SWE1 (second series), hits give low values 1.01 | locus YJL187C, strain SWE1, hits give low values 0.973 | locus YJR043C, strain POL32, hits give low values 0.979 | locus YJR066W, strain TOR1, hits give low values 0.87
active: locus YDR392W, strain spt3, hits give low values 0.68 | locus YER155C, strain BEM2 (second series), hits give low values 0.854

— PubChem BioAssay AID1159580 (chemical genetic matrix, 2015)
